An excerpt weighted towards active compounds, which were near 2.9% of everything screened.
PP1 counter: PP1-alpha (human) inhibition in PP5 counter-screen | P62136 | purified PP1alpha, OMFP fluorescence | inhibition, % at 6.7 µM | 320,000 tested, 0.9% active | AID 2235;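 active = inhibition above the mean inhibition of all tested compounds plus 3 SD, computed separately for each screening campaign, cut at about 15% in these data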
Exocytosis inh: lytic granule exocytosis inhibition; TALL-104 LAMP-1 surface exposure, flow cytometry; cells stimulated with thapsigargin and PMA; inhibition, % at 10 µM; 360,000 tested, 0.66% active; AID 651702;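 active = inhibition above about 55%, limit read from the data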
GRK2 aptamer HTS: blocks RNA aptamer binding to human GRK2 | 330,000 tested, 0.59% active | P25098 | inhibition of aptamer binding, % at 10 µM | bead flow cytometry, FAM-aptamer displacement from GRK2;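 active = inhibition of aptamer binding above 40%, roughly 3 SD of noise, on plates passing a quality check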;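 note: median bead fluorescence of bound FAM aptamer so fluorescent compounds give negative values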
Target sequence (P25098 whole entry, looked up): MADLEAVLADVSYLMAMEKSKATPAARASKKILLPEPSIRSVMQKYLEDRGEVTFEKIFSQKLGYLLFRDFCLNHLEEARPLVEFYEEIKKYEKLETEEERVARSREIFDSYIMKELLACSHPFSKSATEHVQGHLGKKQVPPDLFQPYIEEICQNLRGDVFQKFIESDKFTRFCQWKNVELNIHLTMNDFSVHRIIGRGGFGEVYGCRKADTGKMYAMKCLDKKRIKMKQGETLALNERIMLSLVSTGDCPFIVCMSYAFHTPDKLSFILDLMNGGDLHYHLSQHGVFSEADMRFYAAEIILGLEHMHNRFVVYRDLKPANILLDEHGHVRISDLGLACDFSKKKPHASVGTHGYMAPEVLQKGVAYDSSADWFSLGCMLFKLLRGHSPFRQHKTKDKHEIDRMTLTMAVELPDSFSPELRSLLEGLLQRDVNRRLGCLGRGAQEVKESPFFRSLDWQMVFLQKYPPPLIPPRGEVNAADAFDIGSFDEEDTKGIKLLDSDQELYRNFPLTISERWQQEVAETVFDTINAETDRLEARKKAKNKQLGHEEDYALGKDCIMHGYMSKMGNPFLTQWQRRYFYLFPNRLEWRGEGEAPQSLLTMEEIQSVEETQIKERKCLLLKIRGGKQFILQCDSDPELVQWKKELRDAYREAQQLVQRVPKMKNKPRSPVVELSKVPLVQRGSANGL
B2AR ag: activates human beta-2 adrenergic receptor causing internalization; P07550; Am2.2-beta2AR cells, FAP receptor internalization, flow cytometry; 340,000 tested, 0.43% active; response, % (concentration not given with the values);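 active = response above a set limit, near 3 SD of response in nonfluorescent compounds, cut at about 42% in these data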
NadD block: inhibitors of Staphylococcus aureus NadD | purified NadD enzyme, colorimetric absorbance read-out | inhibition, % at 20 µM | 360,000 tested, 0.78% active | AID 602399; in the data active = inhibition above about 26%
NadD conf: NadD (S. aureus) inhibition, single concentration confirmation; shares compounds with NadD block; inhibition, % at 20 µM; 2,000 tested, 13% active; purified S. aureus NadD, colorimetric enzyme assay; in the data active = inhibition mostly above about 42%, no sharp cut-off; inactive = mostly below about 42%
Starred values were filed as active, the others as inactive; . = not tested or not shown.

SMILES | PP1 counter | Exocytosis inh | GRK2 aptamer HTS | B2AR ag | NadD block | NadD conf
CC(NC(=O)COC(=O)CNC(=O)c1ccc(-c2ccccc2)cc1)c1ccccc1 (centres undefined) | -3.7 | 2.3 | 2.0 | -9.5 | -12.1 | .
CCCN(CCC)S(=O)(=O)c1ccc(NC(=O)Cc2cccs2)cc1 | -2.4 | 1.4 | 4.0 | -0.8 | -1.4 | .
CCCc1cc(=O)[nH]c(SCC(=O)N2N=C(c3ccc(Cl)cc3)CC2c2ccco2)n1 (centres undefined) | -1.5 | 6.0 | 0.0 | -0.5 | 35.3* | 49.5*
Cc1cccc(N2CCN(C(=O)c3ccc4nc(-c5ccco5)c(-c5ccco5)nc4c3)CC2C)c1 (centres undefined) | 9.4 | 2.4 | 0.0 | 18.0 | 41.8* | 8.4
COc1ccc(N2CCN(c3cc(C(=O)NC4CCCCC4)ncn3)CC2)cc1OC | . | 24.1 | . | . | -1.2 | .
O=C(O)C1CC(Br)C(Br)CC1C(=O)O (centres undefined) | . | -2.1 | . | . | -3.8 | .
Cc1ccc(C23CC4CC(CC(C(=O)NC(C)C(N)=O)(C4)C2)C3)cc1 (centres undefined) | -4.4 | 0.0 | 5.0 | 0.8 | 0.4 | .
Cc1cc2oc(=O)cc(CN3CCc4ccccc43)c2cc1Cl | 7.8 | 1.4 | 2.0 | -6.0 | 32.2* | 3.2
Cc1ccc(NCc2nnc(SCC(=O)c3ccccc3)n2Cc2ccco2)c(C)c1 | 13.8 | -0.8 | 1.0 | -6.2 | 25.4* | 56.9*
O=C1CC(c2ccco2)Cc2nc(Nc3nc(-c4ccccc4)c4ccccc4n3)ncc21 (centres undefined) | 26.2* | -2.8 | 2.0 | -9.8 | 57.2* | 31.9
Cc1cccc(Nc2nc(-c3cccs3)cs2)n1 | 2.5 | -2.7 | 0.0 | -0.9 | 0.0 | .
Nc1c(C(=O)Nc2ccccc2)sc2nc(-c3ccco3)ccc12 | -0.2 | 0.0 | 2.0 | 5.4 | 34.7* | 26.3
CC1CN(C(=O)Nc2ccc(F)cc2F)CC(C)O1 (centres undefined) | 0.3 | -3.3 | 0.0 | -2.1 | -1.4 | .
O=C(OCc1ccc(F)cc1)c1ccc2c(c1)-c1ccccc1C2=O | -3.9 | -3.2 | 1.0 | -6.0 | -2.1 | .
FC(F)(F)c1cc(-c2ccco2)nc(NCc2ccco2)n1 | 4.3 | -0.3 | 2.0 | -2.8 | 34.0* | 39.8
O=S(=O)(Nc1ccon1)c1ccc(F)c(F)c1 | -5.0 | 1.7 | 2.0 | 4.2 | 3.5 | .
CCc1nc(SCC(=O)O)c(C#N)c2c1CCCC2 | -1.6 | -10.2 | 0.0 | 6.5 | -6.2 | .
Oc1ccc(C[C@H]2CNC(=S)N2CC2CCCN2C[C@H](Cc2ccc(O)cc2)N2C[C@H](Cc3ccccc3)N(CC3CCCCC3)C2=S)cc1 (some centres undefined) | . | 17.1 | . | 11.0 | 50.5* | 54.9*
COCCN(CCOC)C(=O)c1ccc(NS(=O)(=O)c2ccc3[nH]c(=O)[nH]c3c2)cc1 | -0.2 | -7.0 | 0.0 | 2.8 | 4.8 | .
CN1CCN(NC(=O)c2cc(-c3ccc(Cl)s3)nc3ccccc23)CC1 | -2.2 | 34.5 | 0.0 | 13.1 | -8.7 | .
Cc1cc(NC(=O)CSc2nc3c(sc4ccccc43)c(=O)n2CCc2ccccc2)n[nH]1 | 2.4 | -1.7 | 0.0 | 8.2 | 33.9* | 2.2
O=C1c2ccccc2C(=O)N1CCc1c(-c2[nH]c3ccccc3c2CCN2C(=O)c3ccccc3C2=O)[nH]c2ccccc12 | . | 11.7 | . | -2.3 | 31.1* | 3.1
Cc1ccc(-c2nsc3c(N4CCC(C(N)=O)CC4)ncnc23)cc1 | 1.8 | 9.4 | 0.0 | 1.6 | 30.6* | 5.7
O=C(Nc1ccc(NC(=O)c2cccs2)cc1)c1cccs1 | 4.3 | -9.8 | 2.0 | -9.7 | 6.8 | .
CC(C)C[C@@H](CN1CCC[C@H]1CN1C(=O)C(=O)NC[C@@H]1Cc1ccc(O)cc1)N1C[C@H](Cc2ccc(O)cc2)N(CC2CCCCC2)C(=O)C1=O | . | -7.2 | . | . | 32.5* | 30.1
SMILES | PP1 counter | Exocytosis inh | GRK2 aptamer HTS | B2AR ag | NadD block | NadD conf
Cc1cc(C)cc(C(=O)NCCCN2CCOCC2)c1 | 2.7 | -1.3 | 2.0 | -4.4 | -4.6 | .
COc1ccc(CN2C=C3C(=O)C(C)(OC(=O)CCc4ccccc4)C(=O)C=C3C=C2c2ccc(C#N)cc2)cc1 (centres undefined) | 7.3 | 0.6 | 3.0 | -5.3 | 22.1 | .
CCCc1cc(=O)n2[nH]c(-c3ccc(Cl)cc3)cc2n1 | -1.9 | -3.9 | 0.0 | 1.3 | -6.8 | .
FC(F)(F)c1ccccc1Cc1c(-c2ccc(Cl)cc2)nc2c3ccccc3ccn12 | . | 1.6 | . | . | 33.1* | 8.9
O=C1CN(S(=O)(=O)c2cccc(C(=O)O)c2)c2ccccc2N1 | 0.2 | -11.8 | 0.0 | 0.4 | -3.4 | .
Cc1nc2c(=O)n(C)c(=O)n(C)c2nc1Cl | 2.7 | 18.2 | 0.0 | 14.8 | -5.2 | .
Clc1cccc(Cc2c(-c3cccc(Br)c3)nc3ccc(Br)cn23)c1 | . | -2.4 | . | . | 30.2* | 43.7
CCCCNC(=O)c1nc(-c2ccccc2)oc1-c1ccc(Cl)cc1 | . | -14.1 | . | . | . | .
COc1ccccc1N=Nc1nc(-c2ccccc2)c(-c2ccccc2)[nH]1 | 5.1 | 3.1 | 1.0 | 18.6 | 20.7 | .
CCOc1cc(/C=N/NC(=O)c2ccc(-c3csc(Nc4ccc(C)cc4)n3)cc2)ccc1OCC(=O)O | . | 4.2 | . | -0.9 | 53.2* | 27.3
COc1ccc(C(=O)c2[nH]c(N)c(C(=O)NCCc3c[nH]c4ccccc34)c2-c2ccc(Br)cc2)cc1 | . | 7.1 | . | . | 44.0* | 28.8
CC(C)CN(CC(C)C)c1nn[nH]n1 | . | -0.4 | . | -1.6 | 2.5 | .
C=C(C)CN=CC1(C)CCC(C)=CO1 (centres undefined) | . | -2.7 | . | 3.1 | -5.1 | .
COc1ccc(-c2ccc(C#N)c(SCC(=O)Nc3sc4c(c3C#N)CCC4)n2)cc1 | -1.4 | -0.7 | 1.0 | 4.2 | 17.3 | .
O=c1ccn2c(n1)SC(c1ccccc1)C2 (centres undefined) | . | -5.5 | . | . | -1.9 | .
CCOc1ccccc1NC(=O)C(OC(=O)c1ccc(NC(=O)CC#N)cc1)c1ccccc1 (centres undefined) | 9.7 | -4.9 | 0.0 | 10.1 | 28.0* | 42.8

Assay outcomes (PubChem BioAssay)
